Compounds with a hit are over-represented: about 3.7% of the library has one in this group of screens.
CHT inh = inhibitors of human choline transporter CHT; Q9GZV3; CHT-expressing cells, membrane potential dye, choline response; hits give low values; B-score at 10 µM; hit rate 0.86% among 310,000; AID 488975;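 active means B-score over 3 SD under the library average, and starting fluorescence ratio not unusually high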;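 further: choline stimulus applied at its EC90 after an EC20 pre-addition; B-score computed on integrated fluorescence ratio after choline addition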
CHT PAM = human CHT allosteric activation; CHT-expressing cells, membrane potential dye, choline EC20; hits give high values; LV-AA mutant CHT in HEK293 cells; Q9GZV3; B-score at 10 µM; hit rate 0.49% among 310,000;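 active means initial fluorescence not abnormally high and integrated response B-score, plate-corrected, over 3 SD above library mean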
ANO1 block = mouse TMEM16A channel inhibition, primary screen; Q8BHY3; HEK293 TMEM16A/YFP iodide influx fluorescence, ionomycin; normalized B-score (activity score, 25-100; higher = stronger inhibition) at 10 µM; hit rate 1.2% among 310,000; AID 588511;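 active means ratio plate-corrected score three or more library SD toward inhibition, starting fluorescence score within five deviations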;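 further: score derived from kinetic fluorescence span divided by baseline fluorescence per well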
Target sequence (Q8BHY3 whole entry, looked up): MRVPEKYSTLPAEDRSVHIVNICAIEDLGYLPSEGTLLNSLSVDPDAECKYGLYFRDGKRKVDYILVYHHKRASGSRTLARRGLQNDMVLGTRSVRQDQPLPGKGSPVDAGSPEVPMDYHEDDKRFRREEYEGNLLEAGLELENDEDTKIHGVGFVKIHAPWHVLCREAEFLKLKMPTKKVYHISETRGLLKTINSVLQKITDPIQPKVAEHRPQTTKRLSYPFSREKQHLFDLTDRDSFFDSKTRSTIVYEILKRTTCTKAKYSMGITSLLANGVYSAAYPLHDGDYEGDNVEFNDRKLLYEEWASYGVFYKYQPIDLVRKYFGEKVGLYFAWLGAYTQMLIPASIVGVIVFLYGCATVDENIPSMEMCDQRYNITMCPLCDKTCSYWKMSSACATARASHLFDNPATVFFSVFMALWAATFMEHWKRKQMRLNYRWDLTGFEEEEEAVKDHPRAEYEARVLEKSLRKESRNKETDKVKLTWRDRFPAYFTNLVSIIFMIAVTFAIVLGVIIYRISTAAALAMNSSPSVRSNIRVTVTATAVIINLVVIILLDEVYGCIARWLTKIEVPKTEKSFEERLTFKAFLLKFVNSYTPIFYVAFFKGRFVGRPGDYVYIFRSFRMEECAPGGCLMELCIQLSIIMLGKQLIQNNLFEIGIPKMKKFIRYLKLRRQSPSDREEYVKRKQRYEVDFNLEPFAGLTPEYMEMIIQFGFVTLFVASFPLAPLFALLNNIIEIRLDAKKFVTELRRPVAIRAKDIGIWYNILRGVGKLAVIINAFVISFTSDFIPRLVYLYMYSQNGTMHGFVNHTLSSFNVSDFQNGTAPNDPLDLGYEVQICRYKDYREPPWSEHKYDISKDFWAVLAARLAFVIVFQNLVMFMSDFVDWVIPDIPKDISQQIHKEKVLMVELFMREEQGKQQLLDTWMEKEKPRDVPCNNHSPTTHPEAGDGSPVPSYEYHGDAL
Kir21 block = Kir2.1 (mouse) channel inhibition | P35561 | HEK293-Kir2.1, FluxOR thallium flux fluorescence; hits give low values | B-score at 10 µM | hit rate 0.85% among 310,000;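 active means fluorescence ratio B-score at or below minus 3 SD of library scores, with starting-brightness B-score within 2 SD, cut at about -4.2 in these data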;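 further: channel flux triggered by added potassium and thallium sulfate stimulus; B-score of peak minus minimum fluorescence over baseline after thallium stimulus; more negative B-score means stronger Kir2.1 block with less thallium influx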
ANO1 activ = activators or potentiators of mouse TMEM16A chloride channel; hit rate 0.3% among 340,000; B-score at 10 µM; Q8BHY3; AID 623877; HEK293 TMEM16A/YFP-H148Q/I152L, iodide quench fluorescence; hits give low values;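 active means fluorescence-ratio B-score plate-corrected deviation score at least 3 library SD below zero, with starting fluorescence score within 5 deviations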;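 further: channel opened by trigger with iodide after compound preincubation; score built on the fluorescence ratio of max minus min over baseline; more negative score means more quench and so TMEM16A activation or potentiation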
GPR7 antagonist = antagonists of human GPR7 (neuropeptides B/W receptor 1) | GPR7-expressing cells, fluorescence antagonist assay | hit rate 1.1% among 290,000 | P48145 | AID 1861 | inhibition, % at 4.4 µM; in the data active means inhibition above about 16%, passing the limit was not always enough;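 further: cells stimulated with the agonist NPW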
TMEM16A reconf = TMEM16A (mouse) chloride channel inhibition, re-confirmation; shares compounds with ANO1 block; HEK293 TMEM16A/YFP-H148Q, iodide quench fluorescence; ionomycin added to raise cell calcium; inhibition, % at 10 µM; hit rate 39% among 2,300;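 active means mean duplicate percent inhibition, scaled so buffer wells are 0 and the reference blocker 100, over three buffer SD above buffer mean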
HEK293 Ca mobil = alters calcium mobilization in TMEM16A HEK293 cells, counter-screen | shares compounds with ANO1 block | TMEM16A/YFP HEK293, Fluo4 calcium mobilization | calcium response (% of ionomycin), % at 10 µM | hit rate 2% among 2,300 | AID 652231;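 active means duplicate-averaged calcium signal over 20% of the ionomycin maximum, relative to buffer baseline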;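 further: each well's signal is peak minus trough fluorescence divided by its pre-addition baseline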
YFP-HEK293 quench = parental YFP-HEK293 iodide quench counter-screen activity. shares compounds with ANO1 block. ionomycin. YFP ratio F(max-min)/F0 at 10 µM. 2,300 tested, under 10 active. AID 652233;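 active means yellow fluorescent protein signal ratio exceeding the buffer control mean by over 5 SD of those controls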;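 further: ratio is mean of duplicate wells from kinetic YFP trace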
ClC-1 rat inh = blocks the rat ClC-1 voltage-dependent chloride channel | ratio percent, % at 10 µM | shares compounds with ANO1 block | 2,300 tested, under 10 active | CHO ClC-1-YFP, iodide influx fluorescence quench; iodide control reads 0, buffer control 100;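 active means duplicate-mean ratio percent above the mean of iodide-only control wells, which defines zero, plus 5 of their SD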;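 further: higher percent means stronger block of ClC-1 iodide influx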
Large screens that a line does not name were inactive (follow-up assays come after a bar, where shown).

O=C(CCC(=O)N(CC(=O)NC1CCCC1)Cc1cccs1)Nc1nccs1	none
CC(C)(C)OC(=O)N1CCN(c2ccc(CNC(=O)c3ccc(Cl)cc3)cc2)CC1	ANO1 block 100 | TMEM16A reconf 22% | HEK293 Ca mobil inactive | YFP-HEK293 quench inactive | ClC-1 rat inh inactive
O=C(CSc1nnc(SCc2cccc3ccccc23)s1)N=Nc1c(O)[nH]c2ccccc12	none (no result: Kir21 block, ANO1 activ)
O=C(COc1ccccc1Cl)NNC(=O)c1ccc(-n2cncn2)c([N+](=O)[O-])c1	none (no result: CHT inh, CHT PAM, ANO1 block, Kir21 block, GPR7 antagonist)
Cn1cc(Br)c(NS(=O)(=O)c2ccc(Cl)s2)n1	none
COCC(=O)N1CCC(Oc2ccc(C(=O)NC(C)c3nc(C)sc3C)cc2)CC1 (stereo unspecified)	none
CC1CN(S(=O)(=O)c2ccc(C(=O)Nc3nnc(-c4ccc5c(c4)CCCC5)o3)cc2)CC(C)O1 (stereo unspecified)	ANO1 block 100 | TMEM16A reconf 32% | HEK293 Ca mobil inactive | YFP-HEK293 quench inactive | ClC-1 rat inh inactive
CCOC(=O)N1CCC(NC(=O)C(CC(C)C)NC(=O)C2CCC(C)CC2)CC1 (stereo unspecified)	ANO1 block 100 | TMEM16A reconf inactive | HEK293 Ca mobil inactive | YFP-HEK293 quench inactive | ClC-1 rat inh inactive
O=S(=O)(Nc1nc2ccccc2nc1Cl)c1ccc2ccccc2c1	ANO1 block 100 | TMEM16A reconf 28.5% | HEK293 Ca mobil inactive | YFP-HEK293 quench inactive | ClC-1 rat inh inactive
CC(=O)NC(CC(=O)NC1CCCc2ccccc21)c1ccccc1 (stereo unspecified)	none
Cc1ccc(SCc2ccc(C(=O)N3CCCCC3)cc2)cc1	ANO1 block 100 | TMEM16A reconf inactive | HEK293 Ca mobil inactive | YFP-HEK293 quench inactive | ClC-1 rat inh inactive
Cc1nc2ccccc2cc1OCc1ccccc1	ANO1 block 100 | TMEM16A reconf 32% | HEK293 Ca mobil inactive | YFP-HEK293 quench inactive | ClC-1 rat inh inactive
CCOC(=O)Cc1csc(NC(=O)Cn2cnc3c2c(=O)n(C)c(=O)n3C)n1	none
C=CC[C@H](CC(=O)N(CCO)Cc1ccccc1)C(=O)N[C@H](COC(=O)[C@@H](CC=C)CC(=O)OC(C)(C)C)Cc1c[nH]c2ccccc12	none (no result: CHT inh, CHT PAM, ANO1 block, Kir21 block, GPR7 antagonist)
O=C(CC1C(=O)NCCN1C1CCCC1)NCc1cccc(OC(F)(F)F)c1 (stereo unspecified)	none
CO/N=C/c1cccn1-c1nccc(N(C)C)c1C#N	none
COc1cccc(CN(C)C(=O)C(Cc2ccccc2)NC(=O)c2ccccc2)c1OC (stereo unspecified)	none (no result: GPR7 antagonist)
O=C(O)CSC1CC(=O)N(c2ccc(Cl)cc2)C1=O (stereo unspecified)	none
CCNC(=O)N(C)C[C@H]1N[C@@](CC)(C(=O)OC)[C@H]2C(=O)N(Cc3ccccc3)C(=O)[C@@H]12	none (no result: CHT inh, CHT PAM, ANO1 block, Kir21 block, GPR7 antagonist)
Cn1c(-c2ccccc2)cc2ccccc21	none
N#Cc1c(NC(=O)C(=O)NCCCN2CCOCC2)sc2c1CCC2	none
CN(CC1CCOCC1)C(=O)CC1C(=O)NCCN1C/C=C/c1ccccc1 (stereo unspecified)	none
Cn1c(SCC(=O)Nc2ccc3c(c2)n(C)c(=O)n3C)nnc1-c1ccncc1	none | TMEM16A reconf inactive | HEK293 Ca mobil inactive | YFP-HEK293 quench inactive | ClC-1 rat inh inactive
Cc1noc(/C=C/N(C)C)c1S(=O)(=O)N1CCCC(C(=O)Nc2ccc(F)cc2F)C1 (stereo unspecified)	none
Cc1cc(Cl)ccc1OCc1nc(-c2ccc(O)cc2)n[nH]1	ANO1 block 25 | TMEM16A reconf 26% | HEK293 Ca mobil inactive | YFP-HEK293 quench inactive | ClC-1 rat inh inactive
CN1CCN(C2CCCCCC2)CC1	ANO1 block 25 | TMEM16A reconf inactive | HEK293 Ca mobil inactive | YFP-HEK293 quench inactive | ClC-1 rat inh inactive
O=C(Cc1ccc(Cl)cc1)N1CCN(c2ccccc2)CC1	none
Clc1ccc(-c2nnc(CSc3nnc(-c4cccs4)n3Cc3ccccc3)o2)cc1	ANO1 block 25 | TMEM16A reconf 42% | HEK293 Ca mobil inactive | YFP-HEK293 quench inactive | ClC-1 rat inh inactive
NS(=O)(=O)c1ccc(NC(=S)NC(=O)C2CCCC2)cc1	none
CC(C)(C)C1CCc2c(sc(NC(=O)C3CC=CCC3C(=O)O)c2C#N)C1 (stereo unspecified)	ANO1 block 100 | TMEM16A reconf 21% | HEK293 Ca mobil inactive | YFP-HEK293 quench inactive | ClC-1 rat inh inactive
O=S(=O)(c1cc(Br)ccc1Br)N1CCCCCC1	ANO1 block 25 | TMEM16A reconf 21.0% | HEK293 Ca mobil inactive | YFP-HEK293 quench inactive | ClC-1 rat inh inactive
CN(C)c1ccc(NC(=O)CN2CCN(S(=O)(=O)c3cc(Cl)ccc3Cl)CC2)cc1	none
COCCn1c(N)c(N(Cc2ccccc2)C(=O)Cc2c(Cl)cccc2Cl)c(=O)[nH]c1=O	none
CCOC(=O)c1oc2ccccc2c1NC(=O)c1ccccc1OC	none
COc1ccc(S(=O)(=O)N2CCN=C2SCc2cccc(C)c2)cc1	ANO1 block 25 | TMEM16A reconf inactive | HEK293 Ca mobil inactive | YFP-HEK293 quench inactive | ClC-1 rat inh inactive
CC(=O)c1cn(CC(=O)Nc2ccc(C)cc2C)c2ccccc12	ANO1 block 25 | TMEM16A reconf 20% | HEK293 Ca mobil inactive | YFP-HEK293 quench inactive | ClC-1 rat inh inactive
COc1ccc(CCN2C(=O)CSC2=Nc2ccc(C(C)C)cc2)cc1OC	ANO1 block 100 | TMEM16A reconf 53% | HEK293 Ca mobil inactive | YFP-HEK293 quench inactive | ClC-1 rat inh inactive
CNS(=O)(=O)c1cccc(C(=O)OCC(=O)c2cc(C)n(-c3ccc4c(c3)OCO4)c2C)c1	ANO1 block 25 | TMEM16A reconf inactive | HEK293 Ca mobil inactive | YFP-HEK293 quench inactive | ClC-1 rat inh inactive
O=C(CNCc1ccccc1Cl)Nc1ccccc1N1CCCCC1	ANO1 block 25 | TMEM16A reconf inactive | HEK293 Ca mobil inactive | YFP-HEK293 quench inactive | ClC-1 rat inh inactive
COc1ccc(/C=N/NC(=O)c2cccnc2)cc1CSc1ccccn1	none
CN(CC(=O)Nc1n[nH]c(=S)s1)S(=O)(=O)c1cccc2cccnc12	none
Cc1cccc(S(=O)(=O)C(C#N)c2nc3ccccc3nc2N2CCOCC2)c1 (stereo unspecified)	ANO1 block 100 | TMEM16A reconf inactive | HEK293 Ca mobil inactive | YFP-HEK293 quench inactive | ClC-1 rat inh inactive
